EPAC2 antag: qHTS for Antagonist of cAMP-regulated guanine nucleotide exchange factor 2 (EPAC2): primary screen. Rap guanine nucleotide exchange factor 4 (Homo sapiens), Q8WZA2. EPAC2 GEF exchange of Rap1B-BODIPY-GDP, fluorescence. Potency, µM (series often up to 114 µM), for the others: at the highest dose activity, negative = inhibition, usual class: inhibitors. 360,000 tested, 0.18% active; also: potency is read from the fitted curve at half-maximal effect; % is scaled to controls: 0 for no effect and ±100 for the full control effect; nearly all actives have a fitted effect of over 45% in size
EPAC1 agonist: qHTS for Agonist of cAMP-regulated guanine nucleotide exchange factor 3 (EPAC1): primary screen; Rap guanine nucleotide exchange factor 3 (Homo sapiens), O95398; EPAC1 agonist qHTS, biochemical assay; response scale: 100% = response to 6.5 mM cAMP; Potency, µM (titrated, usually from 154 µM), for inactives: top-dose activation, most hits filed as activators; 360,000 tested, 0.073% active; AID 720707, 2013; also: potency is read from the fitted curve at half-maximal effect; nearly all actives have a fitted effect of over 60% in size
Target sequence (O95398 whole entry, looked up): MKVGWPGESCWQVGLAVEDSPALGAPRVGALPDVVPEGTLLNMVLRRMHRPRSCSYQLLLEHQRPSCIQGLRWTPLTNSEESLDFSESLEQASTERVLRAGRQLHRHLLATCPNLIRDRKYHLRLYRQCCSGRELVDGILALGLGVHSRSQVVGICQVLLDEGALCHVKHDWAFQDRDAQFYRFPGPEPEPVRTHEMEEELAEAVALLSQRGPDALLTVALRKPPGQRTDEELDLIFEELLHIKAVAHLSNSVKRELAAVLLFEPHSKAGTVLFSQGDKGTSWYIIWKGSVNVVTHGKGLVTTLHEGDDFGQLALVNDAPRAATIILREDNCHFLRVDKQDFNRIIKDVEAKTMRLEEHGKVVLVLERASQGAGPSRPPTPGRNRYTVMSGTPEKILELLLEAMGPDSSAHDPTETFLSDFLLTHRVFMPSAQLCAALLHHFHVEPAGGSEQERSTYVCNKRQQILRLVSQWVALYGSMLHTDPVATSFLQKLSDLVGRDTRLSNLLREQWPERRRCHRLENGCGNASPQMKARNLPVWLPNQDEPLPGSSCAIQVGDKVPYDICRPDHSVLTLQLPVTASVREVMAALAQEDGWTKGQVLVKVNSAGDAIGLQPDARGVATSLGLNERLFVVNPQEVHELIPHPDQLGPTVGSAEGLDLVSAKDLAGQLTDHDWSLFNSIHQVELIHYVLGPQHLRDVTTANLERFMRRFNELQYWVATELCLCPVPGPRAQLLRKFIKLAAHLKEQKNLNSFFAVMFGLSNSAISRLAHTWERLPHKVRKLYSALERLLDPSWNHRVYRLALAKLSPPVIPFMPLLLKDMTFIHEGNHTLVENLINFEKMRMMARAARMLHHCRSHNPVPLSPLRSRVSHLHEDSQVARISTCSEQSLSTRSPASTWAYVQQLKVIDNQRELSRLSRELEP
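EPAC1 100 nM, Rap1B–BODIPY-GDP 250 nM, unlabeled GDP 50 uM; compound titration; 5 min RT; kinetic read ex480/em540 at 5-min intervals ×30 min; data normalized to 6.5 mM cAMP agonist control.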
USP1 inh: Inhibitors of USP1/UAF1: Primary Screen | recombinant USP1/UAF1, Ub-Rhodamine cleavage fluorescence | Potency, µM (top dose mostly 57.1 µM), for inactives: top-dose activity change, negative = inhibition, usual class: inhibitors | 390,000 tested, 0.23% active; also: potency is read from the fitted curve at half-maximal effect; % is scaled to controls: 0 for no effect and ±100 for the full control effect; nearly all actives have a fitted effect of over 60% in size
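USP1/UAF1 complex (1 nM) preincubated 15 min at room temperature with compound, then Ub-Rho substrate (150 nM final) added. Kinetic fluorescence at 480/540 nm over 6 reads at 60 s intervals; 50 mM HEPES pH 7.8, 0.5 mM EDTA, 0.1 mg/ml BSA, 1 mM TCEP, 0.01% Tween-20.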
EPAC2 agonist: qHTS for Agonist of cAMP-regulated guanine nucleotide exchange factor 4 (EPAC2): primary screen; Rap guanine nucleotide exchange factor 4 (Homo sapiens), Q8WZA2; 360,000 tested, 0.079% active; AID 720711, 2013; Potency, µM (highest dose often 154 µM), without a hit: top-dose activation, usual class: activators; EPAC2 activation, biochemical qHTS; response scale: 100% = 6.5 mM cAMP response; also: potency is read from the fitted curve at half-maximal effect; nearly all actives have a fitted effect of over 50% in size
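In this primary screen, activation is scored as increased exchange of BODIPY-GDP from Rap1B by 100 nM EPAC2, with 50 uM GDP as competitor. Signal is normalized to the 6.5 mM cAMP agonist control.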
EPAC1 antagonist: qHTS for Antagonist of cAMP-regulated guanine nucleotide exchange factor 3 (EPAC1): primary screen | Rap guanine nucleotide exchange factor 3 (Homo sapiens), O95398 | EPAC1 GEF assay, Rap1b-BODIPY-GDP exchange fluorescence | Potency, µM (highest dose often 115 µM), inactives show at the top dose activity change, negative = inhibition, hits mostly inhibitors | 360,000 tested, 0.14% active | AID 720709, 2013;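 also: potency is read from the fitted curve at half-maximal effect; plate controls were vehicle for no effect and positive control for full effect; nearly all actives have a fitted effect of over 50% in size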
FBPA coupling cs: qHTS Assay for Inhibitors of Fructose-1,6-bisphosphate Aldolase from Giardia Lamblia: Coupling assay counterscreen; coupling enzyme system counterscreen, AmpLite Red fluorescence; activity change, negative = inhibition, % at 58.2 µM, hits read low; 290,000 tested, 0.67% active; in the data active = activity change below about -30%; also: % is scaled to controls: 0 for no effect and ±100 for the full control effect
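Activity here indicates interference with the coupling reaction, not aldolase inhibition. Compounds at 57.5 uM final met coupling enzymes for 10 min at RT; substrate and AmpLite Red detection followed, with a 525/598 nm fluorescence read after 20 min.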
Starred values were filed as active, the others as inactive; ? = inconclusive; nt = not tested or not shown; ! = not active in a repeat; [ ] = another dose, or the depositor's remark. Compounds with a hit are over-represented: about 0.87% of the library has one in this group of screens. Unless noted, calls follow the shape of the dose curve; as a rule, active = well fitted curve in the direction sought with a large enough effect; inconclusive = small, poorly fitted or top-dose-only effect, or another doubt; inactive = no such curve, though single readings can be large; an effect the other way counts as inactive or inconclusive.

SMILES | EPAC2 antag | EPAC1 agonist | USP1 inh | EPAC2 agonist | EPAC1 antagonist | FBPA coupling cs
CCOc1cc(N2CCOCC2)c(OCC)cc1NC1=NCCCCC1 | 1%[57.1 µM] | 0% | -32% | -7% | -15% | -32*
CC(C)OCCCN1C=C2C(=O)C(C)(OC(=O)C3CCCC3)C(=O)C=C2C=C1c1ccsc1 (stereo not given) | nt | nt | nt | nt | nt | -41*
CCOC(=O)c1c(C)oc2c1C(=O)c1ccccc1C2=O | 6% | -2% | ? | 9% | -3% | -43*
CN(C)c1ccc(/C=C(/C#N)C(=O)Nc2nc3c(s2)CCN(Cc2ccccc2)C3)cc1 | 89% | 19% | ? | 100µM* | 3% | nt
COc1ccc(C)c(-n2c(N)cc(=O)n(Cc3ccccc3)c2=O)c1 | -6% | 5% | -3% | 9% | -7% | 1
CCCC[C@@H]1C[C@H]1[C@@H](NC(=O)c1ccco1)c1ccc(Cl)cc1 | 8.9µM* | -20% | -22% | 2% | -19% | -2
N#C/C(=C/c1ccc(N2CCCCCC2)o1)c1cccc(F)c1 | -1% | 13% | 25µM* | 15% | -2% | -48*
O=C(CC1CCS(=O)(=O)C1)Nc1ccc[nH]c1=O (stereo not given) | 14% | -2% | -15% | 8% | 14% | -52*
CC(=O)N1CCCc2cc(S(=O)(=O)N(C)CC(=O)Nc3ccc(F)cc3Cl)ccc21 | nt | nt | -3% | nt | nt | nt
N#C/C(=C/c1ccc(N2CCCCCC2)o1)c1ccc(F)cc1 | 0% | 4% | ? | -8% | 0% | nt
COc1ccc(N(CC(=O)NCCOc2ccccc2)S(=O)(=O)c2ccc(C)cc2)cc1 | -28% | -12% | -15% | 9% | -3% | 1
Cc1ccc(OCCC(=O)OCC(=O)NCCc2ccc(Cl)cc2)cc1 | -9% | 1% | -21% | -12% | -26% | nt
CCOc1cc(N2CCOCC2)c(OCC)cc1NC(C)C(=O)N1CCC(C)CC1 (stereo not given) | 13% | 1% | -26% | 4% | -4% | -47*
O=C1c2cccc3c(N4CCCCC4)ccc(c23)C(=O)N1c1ccc(O)cc1 | 101% | 11% | ? | 89µM* | 14% | 1
CCOC(=O)CN(C(=O)CSc1nnc(CNc2ccc(C)cc2C)o1)c1ccccc1 | -6% | 4% | -20% | 15% | ? | -3
COc1ccc(C(NC(C)=O)c2cc(Cl)c3cccnc3c2O)cc1 (stereo not given) | ? | 21% | -11% | 16% | 4% | -5
O=C1NN(c2ccc(F)c(Cl)c2)C(=O)/C1=C\c1cccc(OC(=O)c2cccs2)c1 | 1% | -13% | ? | 5% | 35µM* | 9
CCCCCCc1cc2cc(C(=O)NC)c(=N)oc2cc1O | 16% | 10% | ? | 100µM* | 4% | 0
N#Cc1c(N2CCN(c3ccc(F)cc3)CC2)nc(N)c2c(N)nc3c(c12)CC(=O)N3C1CC1 | -7% | -6% | -15% | -10% | -4% | -16
COc1ccc(-c2nc3n(c(=O)c2C#N)CCS3)cc1 | -4% | 3% | -23% | 13% | ? | 2
CCOc1cc(N2CCOCC2)c(OCC)cc1NC(=O)Cc1cccc(OC)c1 | 2% | 18% | -6% | 8% | 2% | -1
COc1ccc(OC)c(NC(=O)Nc2ccc3c(c2)CCC3)c1 | 4% | 3% | -9% | 3% | -20% | -4
CCCn1c(N)c(N2CCCCC2)c(=O)n(CC(=O)Nc2cccc(S(=O)(=O)N(C)C)c2)c1=O | 4% | -1% | -21% | 3% | 12% | nt
COC(=O)CCC(=O)OC1(C)C(=O)C2=CN(CCN3CCOCC3)C(c3ccc(OC)cc3)=CC2=C(Br)C1=O (stereo not given) | nt | nt | nt | nt | nt | -37*!
COCCNC(=S)Nc1ccc(Cl)c(Cl)c1 | 3% | 0% | -20% | 0% | 2% | 0
SMILES | EPAC2 antag | EPAC1 agonist | USP1 inh | EPAC2 agonist | EPAC1 antagonist | FBPA coupling cs
CN1CCc2c(n(CC(O)CN(CCO)CCO)c3ccccc23)C1=O (stereo not given) | -4%[57.1 µM] | -12% | -17% | 9% | 1% | -51*
CN(C)c1ccc(C(=O)/C=C/c2cccnc2)cc1 | 0% | 3% | -4% | 2% | -10% | -2
CCCCC1=CC2=CC(=O)C(C)(OC(=O)CC)C(=O)C2=CN1C(CO)CO (stereo not given) | -6% | 2% | ? | 6% | -5% | -42*!
COc1ccc(/C=N/NC(=O)c2cccc([N+](=O)[O-])c2)cc1OC | 3% | -1% | -9% | 7% | -5% | 0
O=C(c1ccccc1)c1ccc(N2CCOCC2)cc1 | -1% | -1% | -16% | 0% | 12% | nt
CCn1c(NCc2cc(Cl)ccc2O)nc2ccccc21 | -26% | 18% | -10% | 14% | -24% | -5
O=C(c1ccco1)[C@@H]1[C@@H]2C(=O)N(c3ccccc3)C(=O)[C@@H]2C2c3ccccc3C=CN21 (stereo not given in full) | -2% | 9% | 10µM* | 11% | -12% | -47*
CC(=O)NC(c1ccccc1)c1cc(Cl)c2cccnc2c1O (stereo not given) | 40µM* | -2% | -9% | 7% | 1% | -6
Cc1ccc(Sc2ccc(S(=O)(=O)Nc3ccc(C(=O)O)cc3)cc2)cc1C | ? | -6% | -23% | -3% | 71µM* | nt
CCN(CC)C(=O)c1sc2nc(-c3cccs3)cc(-c3cccs3)c2c1N | 13% | 5% | ? | 25% | -6% | 0
CCOc1ccc(NC(=O)Nc2ccc3snnc3c2)cc1 | nt | nt | -25% | nt | nt | nt
CC(Sc1nc2cc(Cl)ccc2s1)C(=O)Nc1cccc(S(=O)(=O)N2CCOCC2)c1 (stereo not given) | -8% | 8% | -11% | 26% | ? | -8
CC(=O)C1=C(C)N(Cc2ccco2)C(=O)N[C@@H]1c1ccccc1 | nt | nt | nt | nt | nt | 1
COCCn1c(-c2ccc(Br)cc2)csc1=Nc1cccnc1 | 45µM* | 10% | -21% | -3% | -1% | 3
COc1ccc(S(=O)(=O)NCCN2CCOCC2)c(C)c1C | -2% | 7% | -14% | 2% | -6% | -2
Cc1c(CN2CCCC(C)C2)c(O)n(CCO)c(=O)c1C#N (stereo not given) | 8% | -6% | -6% | -1% | -6% | 2

Source: PubChem
